Compounds without any hit were thinned out: in the full panel of roughly 83,000, 20% have a hit.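 Testing used 96-well plates and a 48-hour single-concentration exposure. Example: -40 means 40% of the starting cells died.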 Values without a mark were called inactive. Activity calls are given as the source filed them. How the source made its calls: active means growth percent below 10; inactive means the rest.

The subject of the assay is MDA-MB-468 breast. The assay is described as follows: NCI-60 one-dose screen, 48 h (100 = growth as untreated, 0 = no growth, -100 = all killed). Conditions: 10 µM unless noted.
With `CCCCN1CCCC[C@@H]1C(=O)N[C@H](C(=O)N(C)[C@H](C[C@@H](OC(C)=O)c1nc(C(=O)NC2CCC(C(=O)OC)CC2)cs1)C(C)C)C(C)C` (some centres undefined), the growth is 17.4%.

Turning to `O=[N+]([O-])c1cc(Cl)c(Cl)c([N+](=O)[O-])c1Cl`, the growth was 9.01% (active).

For `COC(=O)[C@@H](C)C[C@H](Cc1ccccc1)NC(=O)c1csc([C@@H](C[C@H](C(C)C)N(C)C(=O)[C@@H](NC(=O)[C@H]2CCCCN2C)C2CCCCC2)OC(C)=O)n1`, the growth is -8.49% (active).

For the compound `C[C@]12CCc3sc(Nc4ccc(OC(F)(F)F)cc4)nc3C1=CC[C@@H]1[C@@H]2CC[C@]2(C)C(=O)CC[C@@H]12`, the growth is 69.1%.

In the case of `CCCCCCCCCCCCCCCCCCOc1ccccc1COP(=O)(O)OOCC[N+](C)(C)C`, the growth was -40.1% (active).

For the compound `Cn1cc(-c2csc(-c3cn(CCN4CCOCC4)c4ccc(F)cc34)n2)c2cccnc21`, the growth is 13.9%.

On to `COc1ccc2c(c1)C1(C)CCN(C)CC(C1)C2O` (centres undefined), for which the growth was 101%.

As to `Cc1cc(C)cc(Nc2nc3c(s2)CC[C@@]2(C)C3=CC[C@@H]3[C@@H]2CC[C@]2(C)C(=O)CC[C@@H]32)c1`, the growth is 57.9%.

`CC(C)(C)NCC(O)c1ccccc1Cl` (centres undefined): the growth is -12.6% (active).

Values taken from PubChem BioAssay (NCI).
